# Measured values as given in the supplement of paper PMC8728848.
# Shown is part of a subset that was picked to be rich in the strongest signals.
# B1: Gs78B-bfa-542-29-542 (Bacteroides fragilis) (protein)
# chain: SEDINRNPLLPTKEDEKMDGVIYGAYLPNLEKSVIPIGTASESTEPVNRYQIGVNLAGDAWAGYMSPRDNKFNGSKNFTNYFMYENWVNYVYSFMVTDVYSPWMQIKRISQDEGTRNDEIYALAQIIKIAALHRTTDMFGPIPYSQVGKGSFKVAYDSQESVYRSFLKELEEAVQTLDDYSNKSKEVLPAFDIVYNGDVNKWMRFANSLMLRLAIRVRFADAGLAKEYAEKAVKHPAGLINSKELAAQMGKGAGLQMKNPLKVINEEYNDTRMGATIYSYLAGYNDARAAVYFVKNNGFKAVRCGIAKSGDAYNGFTRPNVHEDDPLYWMKASEVCFLKAEGALAGFDMGGSAGDFYNAGIRMSFSENGLDNSSAETYLKDSTRKPANYTDTSNGELSANAPSSITIRWENGATEEEKLERIITQKYLAIFPNGQEAWTEWRRTGYPRQIVVAENKTNSAVLIGNGYDLGGVRRLPYPRTEYEQNGENLHNAISQYLGGVDNAATKVWWDKKSK
# Legend:
# Test in all cases: glycan array binding signal (z-score within array); higher = stronger binding
# Settings in all cases: glycan notation: IUPAC condensed, linker removed
# [1] = target: Fuc(a1-2)Gal(b1-3)GalNAc(a1-3)[Fuc(a1-2)]Gal(b1-4)Glc
# Outline: (§1)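 Glycan array binding is given as a within-array Z-score, which can be read as non-binding when negative. The arrays, 3228 of them, came from the Consortium for Functional Glycomics database and were retained only where the protein sequence was available. Z-scores were averaged across arrays of the same protein sequence at different concentrations or buffers and across linkers.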
# [2] = target: Fuc(a1-2)Gal(b1-3)GlcNAc(b1-3)Gal(b1-4)Glc
# Outline: as §1
# [3] = target: Fuc(a1-2)Gal(b1-3)GlcNAc(b1-3)[Fuc(a1-2)Gal(b1-3)GlcNAc(b1-6)]GalNAc
# Outline: as §1
# [4] = target: Fuc(a1-2)Gal(b1-4)[Fuc(a1-3)]GlcNAc(b1-3)Gal(b1-4)[Fuc(a1-3)]GlcNAc
# Outline: as §1
# [5] = target: Fuc(a1-2)[Gal(a1-3)]Gal(b1-3)GlcNAc(b1-6)GalNAc
# Outline: as §1
# [6] = target: Fuc(a1-2)[Gal(a1-3)]Gal(b1-4)GlcNAc(b1-3)GalNAc
# Outline: as §1
# [7] = target: Fuc(a1-2)[GalNAc(a1-3)]Gal(b1-4)GlcNAc(b1-3)Gal(b1-4)GlcNAc(b1-3)Gal(b1-4)GlcNAc
# Outline: as §1
# [8] = target: Fuc(a1-3)[Gal(b1-4)]GlcNAc(b1-2)Man(a1-3)[Fuc(a1-3)[Gal(b1-4)]GlcNAc(b1-2)Man(a1-6)]Man(b1-4)GlcNAc(b1-4)GlcNAc
# Outline: as §1
# [9] = target: Gal(a1-3)Gal(b1-3)[Fuc(a1-4)]GlcNAc(b1-2)Man(a1-3)[Gal(a1-3)Gal(b1-3)[Fuc(a1-4)]GlcNAc(b1-2)Man(a1-6)]Man(b1-4)GlcNAc(b1-4)GlcNAc
# Outline: as §1
# [10] = target: Gal(b1-3)GlcNAc(b1-2)Man(a1-3)[Gal(b1-3)GlcNAc(b1-2)Man(a1-6)]Man(b1-4)GlcNAc(b1-4)[Fuc(a1-6)]GlcNAc
# Outline: as §1
# [11] = target: Gal(b1-3)GlcNAc(b1-3)Gal(b1-4)GlcNAc(b1-2)Man(a1-3)[Gal(b1-3)GlcNAc(b1-3)Gal(b1-4)GlcNAc(b1-2)Man(a1-6)]Man(b1-4)GlcNAc(b1-4)GlcNAc
# Outline: as §1
# Gal(b1-3)GlcNAc6S = target: Gal(b1-3)GlcNAc6S
# Outline: as §1
# [12] = target: Gal(b1-3)[Fuc(a1-4)]GlcNAc(b1-2)Man
# Outline: as §1
# [13] = target: Gal(b1-4)GlcNAc(b1-2)Man(a1-3)Man(b1-4)GlcNAc(b1-4)GlcNAc
# Outline: as §1
# [14] = target: Gal(b1-4)GlcNAc(b1-3)Gal(b1-4)GlcNAc
# Outline: as §1
# [15] = target: Gal(b1-4)GlcNAc(b1-3)Gal(b1-4)GlcNAc(b1-2)Man(a1-3)[Gal(b1-4)GlcNAc(b1-3)Gal(b1-4)GlcNAc(b1-2)Man(a1-6)]Man(b1-4)GlcNAc(b1-4)[Fuc(a1-6)]GlcNAc
# Outline: as §1
# [16] = target: Gal(b1-4)GlcNAc(b1-3)Gal(b1-4)GlcNAc(b1-2)[Gal(b1-4)GlcNAc(b1-3)Gal(b1-4)GlcNAc(b1-6)]Man(a1-6)[Gal(b1-4)GlcNAc(b1-3)Gal(b1-4)GlcNAc(b1-2)Man(a1-3)]Man(b1-4)GlcNAc(b1-4)[Fuc(a1-6)]GlcNAc
# Outline: as §1
# [17] = target: Gal(b1-4)GlcNAc(b1-3)Gal(b1-4)GlcNAc(b1-3)Gal(b1-4)GlcNAc(b1-2)Man(a1-3)[Gal(b1-4)GlcNAc(b1-3)Gal(b1-4)GlcNAc(b1-3)Gal(b1-4)GlcNAc(b1-2)Man(a1-6)]Man(b1-4)GlcNAc(b1-4)GlcNAc
# Outline: as §1
# [18] = target: Gal(b1-4)GlcNAc(b1-3)Gal(b1-4)GlcNAc(b1-3)Gal(b1-4)GlcNAc(b1-2)Man(a1-3)[Gal(b1-4)GlcNAc(b1-3)Gal(b1-4)GlcNAc(b1-3)Gal(b1-4)GlcNAc(b1-2)Man(a1-6)]Man(b1-4)GlcNAc(b1-4)[Fuc(a1-6)]GlcNAc
# Outline: as §1
# Gal3S(b1-4)Glc6S = target: Gal3S(b1-4)Glc6S
# Outline: as §1
# [19] = target: Gal3S(b1-4)[Fuc(a1-3)]GlcNAc
# Outline: as §1
# Gal6S(b1-4)Glc = target: Gal6S(b1-4)Glc
# Outline: as §1
# Gal6S(b1-4)Glc6S = target: Gal6S(b1-4)Glc6S
# Outline: as §1
# GalNAc(b1-3)Gal = target: GalNAc(b1-3)Gal
# Outline: as §1
# [20] = target: GalNAc(b1-3)Gal(a1-4)Gal(b1-4)GlcNAc
# Outline: as §1
# [21] = target: GalNAc(b1-3)Gal(a1-4)Gal(b1-4)GlcNAc(b1-3)Gal(b1-4)Glc
# Outline: as §1
# GalNAc(b1-3)GalNAc = target: GalNAc(b1-3)GalNAc
# Outline: as §1
# GalNAc3S(b1-4)GlcNAc3S = target: GalNAc3S(b1-4)GlcNAc3S
# Outline: as §1
# GalNAc6S(b1-4)GlcNAc = target: GalNAc6S(b1-4)GlcNAc
# Outline: as §1
# Glc(b1-6)Glc = target: Glc(b1-6)Glc
# Outline: as §1
# GlcA(b1-6)Gal = target: GlcA(b1-6)Gal
# Outline: as §1
# [22] = target: GlcNAc(a1-4)Gal(b1-4)GlcNAc(b1-3)Gal(b1-4)GlcNAc
# Outline: as §1
# [23] = target: GlcNAc(b1-2)[GlcNAc(b1-4)]Man(a1-3)[GlcNAc(b1-4)][GlcNAc(b1-2)Man(a1-6)]Man(b1-4)GlcNAc(b1-4)GlcNAc
# Outline: as §1
# [24] = target: GlcNAc(b1-2)[GlcNAc(b1-6)]Man(a1-6)[GlcNAc(b1-4)][GlcNAc(b1-2)Man(a1-3)]Man(b1-4)GlcNAc(b1-4)GlcNAc
# Outline: as §1
# [25] = target: GlcNAc(b1-3)Gal(b1-3)GalNAc
# Outline: as §1
# [26] = target: GlcNAc(b1-3)Gal(b1-4)GlcNAc(b1-2)Man(a1-3)[GlcNAc(b1-3)Gal(b1-4)GlcNAc(b1-2)Man(a1-6)]Man(b1-4)GlcNAc(b1-4)GlcNAc
# Outline: as §1
# [27] = target: GlcNAc(b1-4)Gal(b1-4)GlcNAc
# Outline: as §1
# GlcNAc(b1-6)GalNAc = target: GlcNAc(b1-6)GalNAc
# Outline: as §1
# Kdn(a2-3)Gal(b1-4)GlcNAc = target: Kdn(a2-3)Gal(b1-4)GlcNAc
# Outline: as §1
# [28] = target: Man(a1-2)Man(a1-6)[Man(a1-3)]Man(a1-6)[Man(a1-2)Man(a1-2)Man(a1-3)]Man
# Outline: as §1
# [29] = target: Man(a1-3)[Man(a1-6)]Man(a1-6)[Man(a1-2)Man(a1-3)]Man(b1-4)GlcNAc(b1-4)GlcNAc
# Outline: as §1
# [30] = target: Neu5Ac(a2-3)Gal(b1-3)GlcNAc
# Outline: as §1
# [31] = target: Neu5Ac(a2-3)Gal(b1-3)[Fuc(a1-4)]GlcNAc
# Outline: as §1
# [32] = target: Neu5Ac(a2-3)Gal(b1-4)GlcNAc(b1-2)Man
# Outline: as §1
# [33] = target: Neu5Ac(a2-3)Gal(b1-4)GlcNAc(b1-2)[Neu5Ac(a2-3)Gal(b1-4)GlcNAc(b1-6)]Man(a1-6)[Neu5Ac(a2-3)Gal(b1-4)GlcNAc(b1-2)Man(a1-3)]Man(b1-4)GlcNAc(b1-4)GlcNAc
# Outline: as §1
# [34] = target: Neu5Ac(a2-3)Gal(b1-4)GlcNAc(b1-3)Gal(b1-4)GlcNAc(b1-3)Gal(b1-4)GlcNAc
# Outline: as §1
# [35] = target: Neu5Ac(a2-3)Gal(b1-4)[Fuc(a1-3)]GlcNAc(b1-6)[Neu5Ac(a2-3)Gal(b1-3)]GalNAc
# Outline: as §1
# Neu5Ac(a2-6)Gal(b1-4)Glc = target: Neu5Ac(a2-6)Gal(b1-4)Glc
# Outline: as §1
# [36] = target: Neu5Ac(a2-6)Gal(b1-4)GlcNAc(b1-2)Man(a1-3)Man(b1-4)GlcNAc(b1-4)GlcNAc
# Outline: as §1
# [37] = target: Neu5Ac(a2-6)Gal(b1-4)GlcNAc(b1-2)[Neu5Ac(a2-6)Gal(b1-4)GlcNAc(b1-6)]Man(a1-6)[Neu5Ac(a2-6)Gal(b1-4)GlcNAc(b1-2)Man(a1-3)][GlcNAc(b1-4)]Man(b1-4)GlcNAc(b1-4)GlcNAc
# Outline: as §1
# [38] = target: Neu5Ac(a2-8)Neu5Ac(a2-3)Gal(b1-3)GalNAc(b1-4)[Neu5Ac(a2-8)Neu5Ac(a2-3)]Gal(b1-4)Glc
# Outline: as §1
# [39] = target: Neu5Ac(a2-8)Neu5Ac(a2-8)Neu5Ac(a2-3)[Gal(b1-3)GalNAc(b1-4)]Gal(b1-4)Glc
# Outline: as §1
# [40] = target: Neu5Ac(a2-8)Neu5Ac(a2-8)Neu5Ac(a2-8)Neu5Ac(a2-3)[GalNAc(b1-4)]Gal(b1-4)Glc
# Outline: as §1
# [41] = target: Neu5Gc(a2-3)Gal(b1-4)[Fuc(a1-3)]GlcNAc
# Outline: as §1
binder,measurement,setting,value
B1,glycan array binding signal (z-score),[1],0.024
same,glycan array binding signal (z-score),[2],-0.826
same,glycan array binding signal (z-score),[3],0.287
same,glycan array binding signal (z-score),[4],-0.816
same,glycan array binding signal (z-score),[5],2.8
same,glycan array binding signal (z-score),[6],0.185
same,glycan array binding signal (z-score),[7],1.31
same,glycan array binding signal (z-score),[8],1.04
same,glycan array binding signal (z-score),[9],4.3
same,glycan array binding signal (z-score),[10],1.53
same,glycan array binding signal (z-score),[11],-0.404
same,glycan array binding signal (z-score),Gal(b1-3)GlcNAc6S,2.8
same,glycan array binding signal (z-score),[12],-0.693
same,glycan array binding signal (z-score),[13],0.534
same,glycan array binding signal (z-score),[14],-0.463
same,glycan array binding signal (z-score),[15],2.98
same,glycan array binding signal (z-score),[16],3.42
same,glycan array binding signal (z-score),[17],2.01
same,glycan array binding signal (z-score),[18],3.12
same,glycan array binding signal (z-score),Gal3S(b1-4)Glc6S,-0.778
same,glycan array binding signal (z-score),[19],-0.801
same,glycan array binding signal (z-score),Gal6S(b1-4)Glc,0.825
same,glycan array binding signal (z-score),Gal6S(b1-4)Glc6S,0.798
same,glycan array binding signal (z-score),GalNAc(b1-3)Gal,-0.448
same,glycan array binding signal (z-score),[20],0.47
same,glycan array binding signal (z-score),[21],1.12
same,glycan array binding signal (z-score),GalNAc(b1-3)GalNAc,-0.725
same,glycan array binding signal (z-score),GalNAc3S(b1-4)GlcNAc3S,-0.813
same,glycan array binding signal (z-score),GalNAc6S(b1-4)GlcNAc,-0.336
same,glycan array binding signal (z-score),Glc(b1-6)Glc,-0.312
same,glycan array binding signal (z-score),GlcA(b1-6)Gal,2.77
same,glycan array binding signal (z-score),[22],-0.691
same,glycan array binding signal (z-score),[23],-0.838
same,glycan array binding signal (z-score),[24],-0.844
same,glycan array binding signal (z-score),[25],-0.48
same,glycan array binding signal (z-score),[26],-0.439
same,glycan array binding signal (z-score),[27],-0.828
same,glycan array binding signal (z-score),GlcNAc(b1-6)GalNAc,-0.233
same,glycan array binding signal (z-score),Kdn(a2-3)Gal(b1-4)GlcNAc,2.84
same,glycan array binding signal (z-score),[28],-0.844
same,glycan array binding signal (z-score),[29],3.49
same,glycan array binding signal (z-score),[30],-0.067
same,glycan array binding signal (z-score),[31],-0.793
same,glycan array binding signal (z-score),[32],2.92
same,glycan array binding signal (z-score),[33],0.079
same,glycan array binding signal (z-score),[34],-0.832
same,glycan array binding signal (z-score),[35],5.64
same,glycan array binding signal (z-score),Neu5Ac(a2-6)Gal(b1-4)Glc,-0.346
same,glycan array binding signal (z-score),[36],1.48
same,glycan array binding signal (z-score),[37],-0.454
same,glycan array binding signal (z-score),[38],0.648
same,glycan array binding signal (z-score),[39],-0.843
same,glycan array binding signal (z-score),[40],1.92
same,glycan array binding signal (z-score),[41],0.283
